NPC1 prom act – activators of NPC1 promoter | 320,000 tested, 2.4% active | AID 485313 | Potency, µM (top dose mostly 9.22 µM), for the others: top-dose activation, most hits filed as activators | Huh7 NPC1 promoter luciferase reporter, 24 h; note: % of control where 0% means no effect; nearly all actives have a fitted effect of over 60% in size
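Stably transfected Huh7 (NPC1 promoter→luciferase), 1500 cells/well in Opti-MEM + 10% FBS, 2 h settle, then compound 24 h at 37 °C. Luminescence after 10 min with Amplite reagent.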
ELG1 genotoxic – genotoxicity induction in ELG1-luciferase HEK293T cells; 330,000 tested, 1.3% active; HEK293T ELG1-luciferase reporter, luminescence, 16 h; Potency, µM (top dose mostly 46 µM), for inactives: at the highest dose activity change, positive = activation, most hits filed as activators; note: % of control where 0% means no effect; nearly all actives have a fitted effect of over 60% in size
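Step 1: seed 2,000 HEK293T ELG1-luciferase cells per well. Step 2: add compound or DMSO, incubate 16 hr at 37 °C. Step 3: ONE-Glo, 30 min at room temperature, read luminescence.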
SMN2 splice enh – SMN2 splice variant enhancement | HEK293 SMN2-luciferase splicing reporter, luminescence, 30-36 h | Potency, µM (doses to about 46.1 µM), without a hit: at the highest dose activity change, positive = activation, most hits filed as activators | 210,000 tested, 2.8% active; note: % of control where 0% means no effect; nearly all actives have a fitted effect of over 55% in size
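HEK293 cells carry an SMN2 […]–luciferase reporter in which exon 7 inclusion puts luciferase in frame. Cells were plated 10-12 h before compound addition, then incubated 30-36 h at 37C. ONE-Glo luminescence was read; sodium butyrate at 4.5 mM final served as control.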
FLuc modulator – inhibits or activates purified firefly luciferase, miR-21 counter-screen. P08659. purified FLuc, Km substrates, luminescence inhibition. Potency, µM (top dose mostly 57.5 µM), for the others: top-dose activity change, negative = inhibition, most hits filed as inhibitors. 360,000 tested, 6.9% active;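 note: plate controls were vehicle for no effect and reference inhibitor for full effect; nearly all actives have a fitted effect of over 55% in size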
Target sequence (P08659 whole entry, looked up): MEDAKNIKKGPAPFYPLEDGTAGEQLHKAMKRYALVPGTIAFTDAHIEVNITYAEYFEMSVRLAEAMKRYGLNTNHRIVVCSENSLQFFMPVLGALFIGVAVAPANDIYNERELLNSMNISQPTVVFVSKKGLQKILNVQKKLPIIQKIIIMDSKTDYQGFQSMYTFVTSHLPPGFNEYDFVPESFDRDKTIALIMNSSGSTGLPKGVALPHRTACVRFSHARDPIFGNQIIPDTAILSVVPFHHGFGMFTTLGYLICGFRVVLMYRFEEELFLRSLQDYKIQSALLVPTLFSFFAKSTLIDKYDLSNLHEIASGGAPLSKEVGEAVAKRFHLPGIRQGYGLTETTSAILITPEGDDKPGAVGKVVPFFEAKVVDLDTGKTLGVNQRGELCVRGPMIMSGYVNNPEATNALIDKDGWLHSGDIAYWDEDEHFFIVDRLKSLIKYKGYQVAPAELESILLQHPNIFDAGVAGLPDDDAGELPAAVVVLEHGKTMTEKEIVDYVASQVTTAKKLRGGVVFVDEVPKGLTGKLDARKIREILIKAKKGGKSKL
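Purified P. pyralis luciferase (10nM final) with 10uM D-luciferin and 10uM ATP (Km levels) in 50mM Tris acetate pH 7.5, 10mM Mg acetate, 0.01% Tween-20, 0.05% BSA; qHTS 6-point titration, ~60 µM downward; luminescence read.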
Rab9 promoter act – activates the Rab9 promoter; AID 485297; Huh7 Rab9 promoter-luciferase reporter, luminescence, 24 h; Potency, µM (titrated, usually from 9.22 µM), without a hit: at the highest dose activation, negative = inhibition, most hits filed as activators; 320,000 tested, 2.8% active; note: % of control where 0% means no effect; nearly all actives have a fitted effect of over 60% in size
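Cell-based reporter: Huh7 stable for Rab9 promoter-driven luciferase, plated in reduced-serum medium with 10% FBS at 1500 cells/well, compound-treated 24 h at 37 °C, luminescence read after 10 min reagent.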
KinaseGlo FLuc – Kinase-Glo luciferase inhibition (counter-screen); 200,000 tested, 0.28% active; Potency, µM (titrated, usually from 38.3 µM), inactives show top-dose activity change, negative = inhibition, actives largely listed as inhibitors; Kinase-Glo luciferase, ATP luminescence, 8 min; AID 1379; Q27757; note: % is set by controls: 0 for no effect and ±100 for the full control effect; nearly all actives have a fitted effect of over 60% in size
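Compounds were added to a substrate mix at pH 7.2 (50 mM imidazole, 10 uM ATP, within the enzyme's linear range), followed by Kinase-Glo detection reagent; luminescence was measured after 8 minutes at ambient temperature.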
* = called active by the depositor; ? = inconclusive; . = not tested or not shown; [ ] = remark or other dose. An excerpt weighted towards active compounds, which were near 7.5% of everything screened. Calls come from the whole dose curve; as a rule, active = well fitted curve in the direction sought with a large enough effect; inconclusive = small, poorly fitted or top-dose-only effect, or another doubt; inactive = no such curve, though single readings can be large; an effect the other way counts as inactive or inconclusive. Potency is the fitted concentration of half-maximal effect.

SMILES | NPC1 prom act | ELG1 genotoxic | SMN2 splice enh | FLuc modulator | Rab9 promoter act | KinaseGlo FLuc
CSc1ccc(-c2cc(=O)c3ccccc3o2)cc1 | 23.7% | 9.2µM* | 11.2µM* | 4.78µM* | ? | 4.0%
CC(C)[C@H](NS(=O)(=O)c1ccccc1)C(=O)Nc1nccs1 | . | -2.4% | . | . | . | .
O=C(N/N=C/c1ccccc1)c1c(O)c2ccccc2[nH]c1=O | 1.78µM* | 13.5% | 3.55µM* | ? | 1.41µM* | -3.6%
Cc1ccc(C(=O)O/N=C(\N)Cc2cccs2)cc1[N+](=O)[O-] | 2.24µM* | ? | . | 0.1% | 3.16µM* | .
O=C(Oc1ccc(-c2csnn2)cc1)C1CC1 | -5.6% | -0.3% | . | 16.9µM* | -0.5% | .
CCOC(=O)c1ccc(CN(Cc2ccc(F)cc2)S(=O)(=O)c2ccc(F)c(C(=O)Nc3ccc(Cl)cc3F)c2)cc1 | . | . | . | -2.2% | . | .
COc1ccc(S(=O)(=O)/N=C2\C=C(Nc3ccc(O)cc3)C(=O)c3ccccc32)cc1 | -45.8% | -33.2% | . | ? | -54.0% | .
COc1cccc(/C=N/Nc2nc3ccccc3[nH]2)c1OC | 3.98µM* | -19.5% | . | 5.36µM* | 2.51µM* | .
CC(C)Oc1ccc(C(=O)NC(Cc2c[nH]c3ccccc23)C(=O)NN)cc1 (stereo unspecified) | -3.0% | 2.2% | . | 12µM* | 2.7% | .
Cc1ccc(NC(=O)c2c(Cl)nc3ccccn23)cc1 | 18.7% | ? | 12.6µM* | 10.7µM* | ? | -0.7%
Cc1c2c(nc3ccccc13)CCC(C(C)(C)C)C2 (stereo unspecified) | 22.7% | 14.9% | ? | 12µM* | 19.1% | -0.9%
CCN(CC)CCCNC(=O)c1ccc2c(c1)sc1nc(-c3ccc(C)cc3)cn12 | . | . | . | -10.4% | . | .
CN1CCc2ccc(NC(=O)c3ccc(C(F)(F)F)cc3)cc2C1 | 7.4% | 0.8% | . | ? | 2.0% | .
O=C(N/N=C/c1cccnc1)c1ccccc1Cl | 24.1% | 14.7% | . | 10.7µM* | 24.9% | .
O=C(c1cccc(Oc2c(Cl)cccc2[N+](=O)[O-])c1)N1CCOCC1 | 1.3% | -2.0% | . | 3.4% | 3.5% | .
CCc1ccc(CNC(=O)c2ccc(CSc3nc4ccncc4n3Cc3ccc(OC)cc3)cc2)cc1 | . | . | 25.3% | -8.3% | . | .
O=S(=O)(Nc1cc(Sc2ncn[nH]2)c(O)c2ccccc12)c1ccccc1 | 3.3% | -12.8% | -112.6% | 10.7µM* | 1.4% | -0.7%
COc1ccc(NC(=S)Nc2cc(C)ccn2)c(OC)c1 | ? | ? | 11.2µM* | 2.69µM* | ? | -0.1%
CCC(=O)Nc1cccc(NC(=O)c2ccc3c(c2)OCO3)c1 | 17.3% | 7.2% | ? | 15.1µM* | 28.6% | -5.9%
Cc1cccc(N2CCN(S(=O)(=O)c3cc(C(=O)Nc4ccc(Oc5ccccc5)cc4)ccc3F)CC2)c1C | . | . | . | 0.1% | . | .
CC(OC(=O)CNC(=O)c1ccccc1F)C(=O)Nc1nc(-c2ccccc2)cs1 (stereo unspecified) | ? | ? | 12.6µM* | ? | ? | 0.4%
Cc1cc(C)nc(NC(=O)c2ccc(Cl)cc2[N+](=O)[O-])c1 | 4.1% | 0.6% | 11.1% | -4.8% | 0.1% | 1.5%
Cc1cccc(Nc2nnc(-c3ccc(C)c(S(=O)(=O)NCC4CCCO4)c3)c3ccccc23)c1 (stereo unspecified) | . | . | 7.7% | -19.5% | . | .
c1ccc2c(c1)oc1c(Nc3ccc(CN4CCOCC4)cc3)ncnc12 | 2.24µM* | 2.06µM* | -91.6% | 8.49µM* | ? | 1.4%
Cc1nn2c(=O)cc(COc3ccc(/C=C(\C#N)C(=O)Nc4ccc(F)cc4)cc3)nc2s1 | . | . | -8.8% | 2.0% | . | .
SMILES | NPC1 prom act | ELG1 genotoxic | SMN2 splice enh | FLuc modulator | Rab9 promoter act | KinaseGlo FLuc
CC(=O)n1cc(/C=N/NC(=O)c2ccc(Cl)cc2)c2ccccc21 | 29.0% | 7.6% | . | 3.38µM* | 22.9% | .
COc1ccc(N=CC2=C(O)c3ccccc3C2=O)cc1 | 0.708µM* | ? | 3.98µM* | 0.151µM* | 0.316µM* | 4.47µM*
Cc1ccc(-n2nc3ccc(N)cc3n2)cc1C | 1.58µM* | 0.92µM* | . | 0.477µM* | 0.501µM* | .
O=C(O)c1cccc(C(=O)Nc2cccc(NC(=O)C3CCCO3)c2)c1 (stereo unspecified) | 20.5% | -6.2% | . | 2.13µM* | 22.4% | -6.8%
CC1=NN(c2ccccc2)C(=O)C1N=Nc1ccccc1 (stereo unspecified) | ? | ? | 14.1µM* | 2.39µM* | ? | -2.1%
CCOc1ccc(NC(=O)CCC(=O)N/N=C(\C)c2cccs2)cc1 | -0.7% | -2.7% | . | 3.6% | 2.9% | .
Cc1ccc(CN2C(=O)N/C(=C\c3ccc(-c4ccc(C(=O)O)cc4C)o3)C2=O)cc1 | -1.1% | -1.8% | . | 0.9% | -6.0% | .
CC12CCC(C(=O)Nc3nccs3)(OC1=O)C2(C)C (stereo unspecified) | 0.7% | 1.0% | 6.3% | 1.6% | 2.0% | 4.7%
COc1ccc(C(=O)O)cc1NC(=S)NC(=O)c1ccc(-c2ccc(Cl)cc2)o1 | -0.6% | 10.6% | -13.7% | 13.5µM* | 1.5% | -2.4%
Cc1n[nH]c(=O)c2c(NC(=O)CSc3nc4ccccc4c(=O)n3C(C)C)oc(C)c12 | -6.2% | -0.9% | . | 5.5% | 0.6% | .
O=C(Cn1c(=O)nc(-c2ccccc2)c2cc(Cl)ccc21)N1CCN(c2ccc(F)cc2)CC1 | . | . | . | -7.8% | . | .
CCSc1nnc(NC(=O)c2cccnc2)s1 | ? | ? | ? | ? | 28.7% | -1.7%
CCn1nnc2cc(C(=O)Nc3cc(OC)cc(OC)c3)ccc21 | 12.7% | ? | . | 16.9µM* | 24.5% | .
c1ccc2sc(SSc3nc4ccccc4s3)nc2c1 | . | . | 0.8% | . | . | .
COc1cc(CCC(C)=O)ccc1OC(=O)c1c(F)cccc1Cl | ? | ? | . | 12µM* | 2.51µM* | .
CN(C)S(=O)(=O)Oc1cccc(C(=O)Nc2ccccc2Cl)c1 | 28.4% | ? | 12.0% | 21.3µM* | 5.62µM* | 0.7%
CCCCn1cnc2c(oc3nc4c(cc32)CCCC4)c1=O | 0.631µM* | ? | . | 6.01µM* | 0.562µM* | .
Cc1ccccc1-c1nnc(-c2ccc(Br)cc2)o1 | ? | 9.2µM* | ? | ? | ? | -29.8%

Screens from PubChem.
